# Assay outcomes deposited in PubChem BioAssay by Center for Chemical Genomics, University of Michigan.
# Dicer processing – blocks human Dicer maturation of pre-miR-21. AID 1347074. cat-ELCCA pre-miR-21 Dicer processing, chemiluminescence; hits give high values. 47,000 compounds, 6% hits. Q9UPY3. z-score at 25 µM; in the data active = z-score above about 3, passing the limit was not always enough;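 note: higher signal means more uncleaved substrate so more Dicer inhibition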
# Hits are given with their value; - = inactive; ! = a repeat was not active. The entries come from a sample that favours hits as a whole.
SMILES,Dicer processing
O=c1c2ccccc2[nH]c(=S)n1-c1ccc(F)c(Cl)c1,-
Cc1ccc(NC2=NCC(C)(C)S2)cc1,-
Clc1cccc(Cl)c1NC1=NCCS1,-
CC12CCC3C(CC[C@H]4CC5(CCC34C)OCCO5)C1CCC2O (some centres undefined),-
CN(C)C(=O)Oc1ccnc(SCc2ccc([N+](=O)[O-])cc2)n1,-
COc1ccc(Br)cc1/C=C(\C)[N+](=O)[O-],-
Cc1cc(C)c(NC2=NCCS2)c(C)c1,-
NCCCCNc1ccc([N+](=O)[O-])c2cccnc12,-
CC1(C)CN=C(Nc2ccc(Cl)cc2)S1,-
C[C@]12CC[C@H](O)C[C@H]1CC[C@@H]1[C@@H]2C[C@@H](O)[C@]2(C)[C@@H](C3=CC(=O)OC3)CC[C@]12O,4.5
COc1ccc(CN2CCN(Cc3ccc(Br)cc3)CC2)cc1,-
CCOC(=O)C1=C(C)OC(N)=C(C#N)C12C(=O)Nc1ccccc12 (centres undefined),-
O=c1c2ccccc2nc(/C=C/c2ccccc2F)n1-c1ccccc1,6
Cc1ccc(NC2=NCCS2)c(C)c1,-
C[C@]12CC[C@H](O)C[C@H]1CC[C@@H]1[C@@H]2CC[C@]2(C)[C@@H](C3=CC(=O)OC3)CC[C@]12O,-
CCCCCCn1c(N)c(C(=O)OC)c2nc3ccccc3nc21,-
Cc1oc2cc(OC(=O)N(C)C)ccc2c(=O)c1Oc1ccccc1Br,-
CCC(=O)OC1CCC2C3CCC4=CC(=O)CCC4(C)C3CCC12C (centres undefined),-
Clc1cc(Cl)cc(NC2=NCCS2)c1,3.7!
CCc1ccc(CN2CCN(Cc3cc(Br)ccc3O)CC2)cc1,-
Clc1cccc(CN2CCN(Cc3ccc4c(c3)OCO4)CC2)c1,-
CSc1ccc(CN2CCN(Cc3ccccc3Cl)CC2)cc1,-
O=C(Nc1ccc(F)cc1)N1CC2C[C@H](C1)c1cccc(=O)n1C2,-
CC1(C)CSC(Nc2ccc(F)cc2)=N1,-
C=C(C)Cc1c(COC)nc(-c2ccc(C)c(Cl)c2)nc1OC(=O)N(C)C,-
SMILES,Dicer processing
S=C(Nc1ccc(Cl)cc1Cl)N1CCCC1c1cccnc1 (centres undefined),-
Fc1cccc(CN2CCN(Cc3ccccc3Cl)CC2)c1,6.4
O=c1oc2ccccc2c2c1C(c1ccc([N+](=O)[O-])cc1)c1c(c3ccccc3oc1=O)O2,3.7
O=c1oc2ccccc2c2c1C(c1cccc([N+](=O)[O-])c1)c1c(c3ccccc3oc1=O)O2,-
C[C@]12CCC3[C@@H](CC[C@@H]4C[C@H](O)CC[C@]34C)[C@@H]1CCC2=O (some centres undefined),-
CCOc1ccccc1Oc1coc2cc(OC(=O)N(C)C)ccc2c1=O,3.4
CC(C)N1CCC(n2nnc3ccccc32)CC1,-
O=c1c2ccccc2nc(/C=C/c2ccccc2)n1-c1cccc(O)c1,3.1
CCCc1cc(OC(=O)N(C)C)nc(-c2cccc(C)c2)n1,-
Cc1ccc(-n2c(=S)[nH]c3cccc(F)c3c2=O)cc1C,-
Cc1ccc2[nH]c(=S)n(-c3ccccc3F)c(=O)c2c1,5.3
COc1cccc(Oc2c(C)oc3cc(OC(=O)N(C)C)ccc3c2=O)c1,-
COc1ccc(CN2CCN(Cc3ccc(Cl)cc3)CC2)cc1Br,-
CCC1(C(=O)c2ccc(F)cc2)C2c3cc(Br)ccc3OC(=O)C21C(=O)OC (centres undefined),3.4
Cc1ccc(-n2c(=S)[nH]c3ccccc3c2=O)cc1,-
CC1(C)CN=C(Nc2ccccc2F)S1,-
COc1cccc(CN2CCN(Cc3cc(Br)ccc3O)CC2)c1,3.4
CC12CCC3C4CCC(=O)C=C4CCC3C1CCC2=O (centres undefined),-
CC(=O)OC1CCC2(C)C(=CCC3C2CCC2(C)C(OC(C)=O)CCC32)C1 (centres undefined),-
Cc1ccc2onc(OC(=O)N(C)C)c2c1,-
CN(C)CC1(CC(=O)O)CCCCC1,-
Cc1ccc(-n2c(/C=C/c3ccc([N+](=O)[O-])o3)nc3ccccc3c2=O)cc1,3
Clc1cccc(NC2=NCCS2)c1Cl,3.6
CC(C)NCCc1c[nH]c2ccccc12,-
Cc1cccc2[nH]c(=S)n(-c3ccc(OC(F)(F)F)cc3)c(=O)c12,-
SMILES,Dicer processing
N#Cc1ccc(NC(=O)c2cc(C(F)(F)F)cc(C(F)(F)F)c2)cc1C(F)(F)F,-
O=C(NNC(=S)Nc1ccc(Cl)cc1)C1(O)CN2CCC1CC2 (centres undefined),-
Cc1nc2ccccc2c(=O)n1-c1ccc(Br)cc1,-
O=c1c2ccccc2nc(/C=C/c2ccc3c(c2)OCO3)n1-c1ccccc1O,-
CC12CC(C(=O)C(F)(F)F)=C(O)C=C1CCC1C2CCC2(C)C(O)CCC12 (centres undefined),-
CCC1c2c(nc(C)[nH]c2=O)Oc2c1c(=O)oc1ccccc21 (centres undefined),-
O=c1c2ccccc2nc(C(F)(F)F)n1-c1ccccc1,-
Clc1cc(Br)ccc1NC1=NCCS1,-
Fc1cccc(Cl)c1CN1CCN(Cc2c(F)cccc2Cl)CC1,-
CCc1ccccc1-n1c(=S)[nH]c2ccccc2c1=O,-
O=c1c2ccccc2nc(/C=C/c2ccco2)n1-c1cccc(O)c1,-
O=c1c2ccccc2nc(/C=C/c2ccc([N+](=O)[O-])o2)n1-c1ccc(Br)cc1,-
Clc1ccc(CN2CCN(Cc3ccc4c(c3)OCO4)CC2)cc1,-
CC1(C)CN=C(NCc2cccnc2)S1,-
CN(C)c1ccc(/C=C/c2nc3ccccc3c(=O)n2-c2ccccc2)cc1,-
N#CC1=C(N)Oc2c(c(=O)oc3ccccc23)C1c1cccnc1 (centres undefined),-
COCCOC(=O)C1=C(C)OC(N)=C(C#N)C12C(=O)Nc1ccccc12 (centres undefined),3.8
Nc1ccc(Cc2ccc(N)cc2)cc1,7.6
CC1(C)CC(n2[nH]c(=O)c3c2NC(=O)CSC3c2ccc(Br)cc2)CCO1 (centres undefined),-
Clc1ccccc1CN1CCN(Cc2ccc3c(c2)OCO3)CC1,3.9
O=C1CSC(c2ccc(Br)cc2)c2c(n(C3CCCC3)[nH]c2=O)N1 (centres undefined),-
Cc1c(C(N)=O)ncn1Cc1ccc(Cl)cc1,-
O=[N+]([O-])/C=C/c1cc(C(F)(F)F)cc(C(F)(F)F)c1,-
CC(C)(C)OC(=O)N[C@@H](CCCN=C(N)N[N+](=O)[O-])C(=O)O,-
CCOC(=O)C1=C(N)OC(c2ccccc2)=C(C(=O)OCC)C12C(=O)Nc1ccccc12 (centres undefined),-
